Test results published in PubChem BioAssay (NCI).
The panel holds about 79,000 compounds, 15% with a hit somewhere; the sample as a whole holds those more often. A number with no mark means an inactive call. The source made the active and inactive calls. No stated cut-off is given here; in the data, active means growth inhibition above about 70%; inactive means the rest.

Assay: NCI Yeast Anticancer Drug Screen. Data for the mlh1 strain (AID 171);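 further: 0% = growth of vehicle-treated control cultures of the same strain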
Details: S. cerevisiae mlh1 strain growth inhibition; at 33.0 µM; stronger effect = higher value
In short: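 Read-out: growth inhibition versus vehicle controls. Strain: engineered yeast with a defined DNA repair or cell cycle defect, compound-treated.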

Structure (SMILES)	growth inhibition
COc1ccc(/C=C2\CCc3ccccc3C2=O)cc1OC	79% (active)
O=Cc1ccccc1B(O)O	99% (active)
O=C(O)[C@H]1[C@@H](C2CCCCC2)O[C@@H](C2CCCCC2)O[C@H]1C(F)(F)F	-5%
CN(NC(=O)/C(=C/C=C/c1ccccc1)NC(=O)c1ccccc1)C1=C(Cl)C(=O)[N+](c2ccccc2)=CC1	61%
CCCCOc1ccc(Nc2c3ccccc3nc3ccccc23)cc1	98% (active)
N#C/C(=C1C=C/C(=N\O)C(Cl)=C\1)c1ccccc1	10%
COc1ccc(C(=O)OCCc2ccccc2)cc1	1%
Cc1c2ccncc2c(C)c2c1oc1ccccc12	87% (active)
CCCC#CCOC(=O)c1cc([N+](=O)[O-])cc([N+](=O)[O-])c1	99% (active)
Nc1nc(Nc2ccccc2)nc(Nc2ccccc2)n1	35%
COc1ccc(/C=C2\S/C(=N/Nc3nc(-c4ccccc4)cs3)NC2=O)cc1OC	94% (active)
CC(O)CN1C(=O)c2cccc3cc([N+](=O)[O-])cc(c23)C1=O (stereo unspecified)	50%
Cn1c(COc2ccc(/C=N/NC(=O)CCC(=O)N/N=C/c3ccc(OCc4c[n+]5ccccc5n4C)cc3)cc2)c[n+]2ccccc12	8%
COC1=C(N=[N+]=[N-])C(=O)c2ncccc2C1=O	80% (active)
CCN(CC)c1ccc(N=Nc2cc(S(=O)(=O)O)ccc2O)c(O)c1	-3%
O=C1C(C(O)(C(F)(F)F)C(F)(F)F)CCC1C(O)(C(F)(F)F)C(F)(F)F (stereo unspecified)	22%
CN(C)CCNC(=O)c1cccc2nc3c(ccc4ccccc43)nc12	28%
O=S(=O)(CCC[C@H]1[C@@H](CCOCc2ccccc2)C2CCCN1O2)c1ccccc1 (stereo partly specified)	7%
Nc1c([N+](=O)[O-])cc2c3c(cccc13)CC2	28%
CC1=Cc2ccc(C)cc2C(=O)C1=O	99% (active)
C=Cc1c(C)c(O)cc2c1-c1ccc(O)c(C)c1CC2	98% (active)
NCC(O)CSCc1ccc(Cl)cc1 (stereo unspecified)	-1%
C[n+]1c(-c2ccc(NC(=O)c3ccc(C(=O)Nc4ccc(-c5cn6ccccc6[n+]5C)cc4)cc3)cc2)cn2ccccc21	89% (active)
CNC(=O)OCc1c(COC(=O)NC)c(C)n(-c2ccc(Cl)c(Cl)c2)c1C	97% (active)
[O-]c1c2cc(-[n+]3c(-c4ccccc4)cc(-c4ccccc4)cc3-c3ccccc3)cc1COCCOCCOCCOCCOC2	12%
C[Si](C)(C)Cc1ccccc1C(=O)O	42%
